We go through 21 compounds from PubChem BioAssay (NCATS).

The structures appear in SMILES notation. Records with an inconclusive call do not appear. Activity calls are given as the source filed them. Calls come from the whole dose curve; as a rule, active = well fitted curve in the direction sought with a large enough effect; inconclusive = small, poorly fitted or top-dose-only effect, or another doubt; inactive = no such curve, though single readings can be large; an effect the other way counts as inactive or inconclusive.

A short description of assay [1]: MultiTox-Fluor Cytotoxicity Assay - LYMP1-002 - Live Cells (AID 955).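 Note: cells exposed to compound for 16 hours.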 A digest of the protocol:
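Human lymphoblastoid LYMP1-002 cells, 2500/well, treated 16 h at 37 C in complete medium. Live-cell protease activity via GF-AFC fluorescence (Ex/Em 405/510) after 60 min reagent incubation; AC50 from Hill fits.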

The nature of assay [2]: MultiTox-Fluor Cytotoxicity Assay - LYMP1-002 - Dead Cells (AID 960). Note: nearly all actives have a fitted effect of over 60% in size. A digest of the protocol:
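Human lymphoblastoid LYMP1-002 cells, 2500/well, treated 16 h at 37 C; dead-cell protease cleavage of bis-AAF-R110 read by fluorescence (485/520); normalized to DMSO and 15 uM tetraoctylammonium bromide; AC50 from Hill fit.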

A short description of assay [3]: MultiTox-Fluor Cytotoxicity Assay - LYMP1-003 - Dead Cells (AID 961).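 Note: cells exposed to compound for 16 h at 37 °C; nearly all actives have a fitted effect of over 70% in size.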 A digest of the protocol: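 LYMP1-003 lymphoblastoid, 2500 cells/well, 5 hr settle then 16 hr cpd at 37 C; MultiTox-Fluor reagent 60 min RT; Ex/Em 485/520 dead-cell signal; norm. DMSO = 0%, 15 uM tetraoctylammonium bromide = 100%; Hill AC50.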
A short description of assay [4]: MultiTox-Fluor Cytotoxicity Assay - LYMP1-003 - Live Cells (AID 962).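 Note: cells exposed to compound for 16 hours at 37 °C.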 Summed up:
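LYMP1-003 lymphoblastoid cells, 2500/well in complete medium, treated 16 h at 37 C; live-cell protease cleavage of GF-AFC read by fluorescence (Ex/Em 405/510) after 60 min reagent; AC50 from Hill fits of concentration-response.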

Assay [5] in a line: Cell Viability - LYMP1-003 - Assay at 24 hr (AID 963). A digest of the protocol:
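Human lymphoblastoid LYMP1-003 cells, 2500/well, treated 24 h at 37 C in complete medium. Viability read as intracellular ATP by CellTiter-Glo luminescence after 30 min at room temperature; AC50 from Hill-equation fits of qHTS concentration-response.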

The nature of assay [6]: Cell Viability - LYMP1-003 - Assay at 40 hr (AID 964). Note: nearly all actives have a fitted effect of over 60% in size. Summed up:
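LYMP1-003 human lymphoblastoid cells, 2500/well, preincubated 5 h at 37 C, then treated with compound for 40 h at 37 C. Intracellular ATP read by CellTiter-Glo luminescence after 30 min at room temperature; AC50 from Hill-equation fits.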

A short description of assay [7]: Cell Viability - LYMP2-003 (AID 965).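 Note: cells exposed to compounds for 24 h before reading; nearly all actives have a fitted effect of over 50% in size.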 A digest of the protocol:
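CellTiter-Glo luminescence (cellular ATP) after 24 h compound exposure at 37 C in complete medium; 2500 cells/well, 5 h settling beforehand. Concentration-response fitted to standard Hill equation for AC50. Tetraoctylammonium bromide served as positive control.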

Assay [8] is described as follows: Cell Viability - LYMP2-004 (AID 966). Note: nearly all actives have a fitted effect of over 65% in size. Summed up: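 Lymphoblastoid LYMP2-004 cells, 2500 per well, were preincubated for 5 hr and then treated with compound for 24 h at 37 C in complete medium. Viability was read as cellular ATP by CellTiter-Glo luminescence, and AC50 values were taken from Hill fits to concentration-response data.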
The nature of assay [9]: Cell Viability - LYMP2-005 (AID 967). Summed up:
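Steps: seed 2500 LYMP2-005 cells/well, incubate 5 h at 37 C, add compound, incubate 24 h at 37 C, add CellTiter-Glo, wait 30 min at RT, read luminescence. Concentration-response data fitted to Hill equation for AC50.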

Assay [10] can be described thus: Cell Viability - LYMP2-009 (AID 968). Note: nearly all actives have a fitted effect of over 55% in size.
Potency is the fitted concentration of half-maximal effect.

For `Oc1ccccc1`, the Potency entry in [1], in [2], in [3], in assay [4], in assay [5] and in [6] was “inactive” each time. The Potency result in assay [7], in assay [8], in [9] and in assay [10] was “inactive” each time.
On to `OCc1c[nH]c2ccccc12`, for which the Potency entry in assay [1], in assay [2], in assay [3], in assay [4], in [5] and in [6] was “inactive” each time. Moreover, the Potency entry in assay [7], in [8], in assay [9] and in assay [10] was “inactive” throughout.
On to `COc1cc(C=O)ccc1O`, for which the Potency entry in [1], in [2], in assay [3], in assay [4], in assay [5] and in assay [6] was “inactive” each time. Also, the Potency entry in assay [7], in [8], in [9] and in [10] was “inactive” each time.
For `CC(C)C(C)(C)C(C)(C)C(C)(C)S`, the Potency entry in [1], in [3], in assay [4], in assay [5], in [6] and in assay [7] was “inactive” throughout. Besides, the Potency result in [8] and in assay [10] was “inactive” in each case.
Consider `C1=CC2C3C=CC(C3)C2C1` (stereo not given), for which the Potency result in [1], in [2], in assay [3], in [4], in [5] and in assay [6] was “inactive” throughout. Besides, the Potency entry in [7], in [9] and in [10] was “inactive” each time.
Turning to `CCCCCCCCCCCCCCCC[n+]1ccccc1`, the Potency was 12.6 µM (active) in assay [1]; 10 µM (active) in assay [2]; 31.6 µM (active) in assay [4]; 20 µM (active) in [5]; 10 µM (active) in assay [6]; 31.6 µM (active) in [7]. Further, the Potency in [9] and in assay [10] was 15.8 µM (active) each time.
With `CCCC(=O)c1cc(O)c(O)cc1O`, the Potency result in assay [1], in assay [2], in [3], in assay [4], in assay [5] and in [9] was “inactive” each time. For the same compound, in [10], the Potency entry is “inactive”.
Take `c1ccc2occc2c1`: the Potency result in [1], in [2], in [3], in assay [4], in assay [5] and in assay [6] was “inactive” in each case. For the same compound, the Potency entry in assay [7], in [8], in assay [9] and in [10] was “inactive” in each case.
As for `O=C(Oc1ccccc1)c1ccccc1O`, the Potency entry in assay [1], in [2], in assay [3], in [4], in assay [5] and in [6] was “inactive” throughout. For the same compound, the Potency result in [7], in assay [8], in assay [9] and in assay [10] was “inactive” throughout.
Consider `Nc1cccc2c(N)cccc12`, for which the Potency entry in assay [1], in assay [2], in [3], in assay [4], in assay [5] and in assay [6] was “inactive” each time. Also, the Potency result in [7], in [8], in assay [9] and in assay [10] was “inactive” throughout.
As for `Brc1ccccc1-c1ccccc1`, the Potency result in [1], in assay [2], in [3], in assay [4], in assay [5] and in assay [6] was “inactive” each time. Further, the Potency entry in assay [7], in assay [8], in assay [9] and in assay [10] was “inactive” throughout.
As for `CC(=O)OC/C=C(C)/C=C/C=C(C)/C=C/C1=C(C)CCCC1(C)C`, the Potency entry in assay [1], in [2], in [3], in [4] and in [5] was “inactive” throughout.
Regarding `Cc1ccc(O)cc1`, the Potency entry in assay [1], in assay [3], in assay [4], in assay [5], in assay [6] and in [7] was “inactive” in each case. Besides, the Potency entry in [8], in assay [9] and in [10] was “inactive” each time.
For the compound `O=C(c1ccccc1)c1ccccc1`, the Potency result in [1], in assay [2], in [3], in assay [4], in [5] and in assay [6] was “inactive” throughout. Besides, the Potency entry in assay [7], in assay [8], in assay [9] and in assay [10] was “inactive” each time.
Turning to `Nc1ccc(O)cc1`, the Potency in assay [1] was 25.1 µM (active); in [2], 31.6 µM (active); in assay [3], 50.1 µM (active); in assay [5], 50.1 µM (active); in [6], 39.8 µM (active); in assay [7], 25.1 µM (active). In addition, the Potency is 25.1 µM (active) in assay [8], 25.1 µM (active) in assay [9] and 31.6 µM (active) in assay [10].
`CC(C)(C)c1ccc(O)c(O)c1`: the Potency entry in [1], in assay [2], in assay [4] and in assay [5] was “inactive” each time. Also, the Potency in assay [6] is 25.1 µM (active); in assay [7] it was 50.1 µM (active); in assay [10], 39.8 µM (active).
Take `Cc1cc(C(C)(C)C)c(O)c(C(C)(C)C)c1`: the Potency result in assay [1], in assay [3], in [4], in assay [5], in [6] and in assay [7] was “inactive” throughout. Further, the Potency entry in assay [8], in [9] and in [10] was “inactive” each time.
For the compound `CC(C)(c1ccc(O)cc1)c1ccc(O)cc1`, the Potency result in [1], in assay [2], in assay [3], in assay [4], in [5] and in [6] was “inactive” each time. Besides, the Potency result in assay [7], in assay [8], in [9] and in [10] was “inactive” in each case.
In the case of `O=C(NO)c1ccccc1`, the Potency result in assay [1], in [2], in assay [3], in assay [4], in [5] and in [6] was “inactive” each time. Also, the Potency entry in assay [7], in [8], in assay [9] and in assay [10] was “inactive” each time.
For the compound `Nc1c2ccccc2nc2ccccc12`, the Potency result in assay [1] and in [4] was “inactive” each time. In addition, the Potency in assay [2] was 7.94 µM (active); in assay [3], 15.8 µM (active); in [5] it was 25.1 µM (active); in [6], 20 µM (active); in [7] it was 25.1 µM (active); in assay [8], 12.6 µM (active). Besides, in assay [10], the Potency was 10 µM (active).
For `CCCCC(CC)COC(=O)c1ccccc1C(=O)O` (stereo not given), the Potency result in assay [1], in assay [2], in assay [3], in [4], in assay [5] and in assay [6] was “inactive” each time. Besides, the Potency entry in [7], in assay [8], in [9] and in assay [10] was “inactive” in each case.
